In all, about 1,000 compounds went through this assay and about 700 (70%) were called active. Cut-off read from the data, not from the text of the source: active = inhibition above about 50%; inactive = the rest. So high a share suggests a set chosen from earlier hits. The list is a sample of the results.
test: CASP1-PYCARD signaling inhibition in yeast, confirmatory test, counterassay for NLRP3 inhibitor program, one-dose (AID 488784); details: yeast expressing Caspase-1-ASC, luminescence counter screen; at 10 µM; hits give high values

Row | SMILES | inhibition
1 | O=[N+]([O-])/C=C/c1ccc2c(ccn2Cc2ccccc2)c1 | 99.7% (active)
2 | Oc1c(Cl)cc(Cl)c(Cl)c1Cc1c(O)c(Cl)cc(Cl)c1Cl | 99.3% (active)
3 | Cc1ccc(O)c(NC(=O)c2cc(-c3ccco3)on2)c1 | 61.9% (active)
4 | Fc1ccccc1-c1cc2cc3c(cc2cn1)OCO3 | 51% (active)
5 | O=C(Nc1ccc2oc(-c3ccccc3F)nc2c1)c1ccco1 | 72.2% (active)
6 | O=C(Nc1ccccc1Cl)/C(Cl)=C(\Cl)S(=O)c1ccccc1 (stereo unspecified) | 98.8% (active)
7 | Cc1cc(C)nc(NC(=O)Nc2ccccc2C(F)(F)F)n1 | 55.5% (active)
8 | Cc1ccc(OCc2nc(C#N)c(N3CCCC3)o2)cc1 | 71.8% (active)
9 | Cc1ccc2cccc(S(=O)(=O)N3CCN(c4ccccc4F)CC3)c2n1 | 52.6% (active)
10 | CC(=O)[C@@]12O[C@@H]1C[C@H]1[C@@H]3CC[C@H]4C[C@@H](O)CC[C@]4(C)[C@H]3CC[C@@]12C | 53% (active)
11 | Cn1c(=NC(=O)c2ccco2)sc2cccc(F)c21 | 25% (inactive)
12 | CCCN(CC1CC1)C(=S)NC(=O)c1ccccc1Br | 53.1% (active)
13 | COc1ccccc1OCc1nc2ccccc2s1 | 48.7% (inactive)
14 | O=C(Nc1ccc(Oc2ccccc2)cc1)c1ccco1 | 45.2% (inactive)
15 | CCCNc1ncnc2sc(C)c(C)c12 | 50.8% (active)
16 | O=[N+]([O-])c1cccc(/C=N/Nc2ncc(Br)cn2)c1 | 62.5% (active)
17 | CC(=NCc1ccc2c(c1)OCO2)C1=C(O)c2ccccc2C1=O | 60.2% (active)
18 | CC(C)n1c(COc2ccccc2)nc2ccccc21 | 59.4% (active)
19 | N#Cc1nc(Cc2ccccc2)oc1NCCc1ccccc1 | 56.8% (active)
20 | Cc1ccc(-c2nn(C(C)(C)C)c3ncnc(N)c23)cc1 | 96.3% (active)
21 | O=C(CSc1ccc(-c2ccc(-n3cccn3)cc2)nn1)Nc1ccc([N+](=O)[O-])cc1 | 11.2% (inactive)
22 | Cc1cc(C)c(/C=C2\C(=O)Nc3ccccc32)[nH]1 | 40.2% (inactive)
23 | CCc1noc(C)c1C(=O)Nc1nc2ccc(OC)cc2s1 | 76.8% (active)
24 | COc1cc(N2C(=O)CSC2=S)cc(OC)c1OC | 45.7% (inactive)
25 | CCc1cc(C(=O)Nc2nnc(C3CC3)s2)sc1C | 55.5% (active)
26 | O=[N+]([O-])c1c(NCCO)cc(Sc2nc3ccccc3s2)c2nonc12 | 65.5% (active)

Row | SMILES | inhibition
27 | Cc1c(C(=O)N2CCCc3ccccc32)oc2ccccc12 | 49.6% (inactive)
28 | Cc1cc(C(=O)COc2ccc(Br)cc2F)c(C)n1C1CC1 | 60.1% (active)
29 | Cc1ccnc(Nc2nc3ccccc3s2)n1 | 21.8% (inactive)
30 | CCOC(=O)c1c(C)[nH]c(C(=O)COc2ccc3c(c2)OCO3)c1C | 66.8% (active)
31 | Cc1ccc(CSc2nsc(C)c2C#N)cc1 | 60% (active)
32 | CC1(C)CCSC(/C=C/c2ccccc2)=N1 | 91.5% (active)
33 | CC(C)Sc1ncnc2c1cnn2-c1ccccc1 | 40.6% (inactive)
34 | CN=C1C=C/C(=N/N=c2\ccn(O)cc2C)C=C1C | 53.3% (active)
35 | O=C(CSc1ncnc2c1oc1ccccc12)NC1CCCC1 | 39.4% (inactive)
36 | O=C(NCc1ccc2c(c1)OCO2)c1c(O)nc2sccn2c1=O | 36.7% (inactive)
37 | O=C(Oc1c(-c2ccco2)oc2ccccc2c1=O)c1cccnc1 | 58.5% (active)
38 | CCN(CC)c1ccc(/C=N/Nc2nc(C)cc(C)n2)c(O)c1 | 55% (active)
39 | Oc1ccc(Br)cc1/C=N/Nc1ccccn1 | 37.1% (inactive)
40 | CC(C)C(=O)N1CCN(CCN=CC2=C(O)CC(c3ccco3)CC2=O)CC1 (stereo unspecified) | 55.2% (active)
41 | Nc1c(-c2cccc(Cl)c2)cnn1-c1cccc([N+](=O)[O-])c1 | 53% (active)
42 | Cn1c(=O)c(C(=O)Nc2ncccn2)c(O)c2ccccc21 | 49.2% (inactive)
43 | CCSc1nc2sc3c(c2c(=O)n1-c1ccc(C)cc1)CCN(C)C3 | 33.2% (inactive)
44 | Cc1ccc(OCc2nc3ccccc3n2C)cc1 | 76.5% (active)
45 | O=C(COc1ccccc1F)Nc1nc(-c2ccccn2)cs1 | 65% (active)
46 | C[C@@H]1C[C@@H]2O[C@H]2/C=C\C=C\C(=O)Cc2c(Cl)c(O)cc(O)c2C(=O)O1 | 48.6% (inactive)
47 | O=C1CSC(=S)N1c1ccc(O)cc1 | 79.7% (active)
48 | O=C(CC(O)(C(F)(F)F)C(F)(F)F)Nc1ccc(Cl)c(Cl)c1 | 99.2% (active)
49 | CN(C)c1ccnc2sc(C(=O)c3ccccc3)c(N)c12 | 70.2% (active)
50 | Cc1cccc(NC(=S)NC(=O)c2ccc(Br)o2)c1 | 76.2% (active)
51 | COc1ccccc1C(=O)Nc1ccc(NC(=O)c2ccco2)c(C)c1 | 47.5% (inactive)
